Here are results for 40 molecules from the supplement of paper PMC4206467.

Structures are written as SMILES.

The subject of the test is Perkinsus marinus PRA240. Nature of the test: ATP content (proliferation) relative to DMSO control; higher = more parasite growth (less inhibition). The conditions noted are these: 20 µM; 4 days. The method, then: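 Perkinsus marinus PRA240 trophozoites (2-5x10^6 cells/ml, 100 µl, 96-well) were exposed once to MMV Malaria Box compounds at 20 µM (0.1% DMSO) in triplicate. ATP content (ATPlite bioluminescence) was read at day 4 post-exposure and normalised to DMSO + cells control wells (100% activity). Compounds were identified by joining plate and well to the Malaria Box list.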
Molecule `Nc1ccc(-c2nc3cc(Oc4ccc(Oc5ccc6[nH]c(-c7ccc(N)cc7)nc6c5)cc4)ccc3[nH]2)cc1` showed an ATP content of 74.1%.
The result for `Cc1cc(N2CCCC2)nc(Nc2ccc(NC(=O)CCc3ccccc3)cc2)n1` reads 119%.
Under `CCOc1ccccc1CN1CCc2nc3cc(C(C)(C)C)nn3c(O)c2C1` stands 51.7%.
The molecule `COc1ccc(C(O)(CCC(C)C)C(CN2CCOCC2)c2ccc(Cl)cc2)cc1` (stereo not given) returned an ATP content of 91.9%.
For the molecule `CCOC(=O)c1c(C)n(-c2ccccc2)c2ccc(OC(=O)c3cc(OC)c(OC)c(OC)c3)cc12`, the ATP content came out at 141%.
In turn, `N=c1n(CCN2CCCCC2)c2ccccc2n1CC(=O)c1ccc(Cl)c(Cl)c1` showed an ATP content of 111%.
`COc1cccc(C(=O)Nc2ccc(-c3nc4ccccc4[nH]3)cc2)c1`: the ATP content worked out at 108%.
`COc1cc(SC)ccc1C(=O)N1CCCC(C)C1` (stereo not given): the ATP content was 134%.
Turning to `Cc1ccccc1OCCSc1nc2ccc(NC(=O)c3cccs3)cc2s1`, the ATP content was found to be 30.1%.
As for `CCCOCc1cc(CN2CCN(c3cccc(Cl)c3)CC2)c(O)c2ncccc12`, the ATP content was determined as 22.8%.
The result for `O=C(Nc1cccc(C2=NCCN2)c1)Nc1cccc(C2=NCCN2)c1` reads 128%.
The molecule `COc1cc(OC)cc(N2C(=O)N(Cc3ccc(C(C)(C)C)cc3)c3ccccc3S2(=O)=O)c1` registered an ATP content of 130%.
Under `COc1ccc(CCn2c(=N)c(C(=O)NCc3cccnc3)cc3c(=O)n4cccc(C)c4nc32)cc1` stands 140%; under `Cc1ccc(OCCCCCCNCCO)c(C)c1`, 164%.
In turn, `COc1ccc(-c2nonc2NC(=O)c2cccc(C)c2)cc1OC` gave an ATP content of 82.6%.
Under `O=C1c2ccc3c4c(ccc(c24)C(=O)N1CCCCO)C(=O)N(CCCCO)C3=O` stands 50.5%; under `CCOC(=O)c1cnc2c(CC)cccc2c1O`, 80.1%.
`O=c1nc(C=Cc2ccc(Br)cc2)oc2ccccc12` returned an ATP content of 11.1%.
With `Cc1cc(Nc2ccc(OCc3ccccc3)cc2)nc2cc(O)ccc12`, the ATP content worked out at 4.92%.
`OC(CNCC1CCCO1)Cn1c2ccc(Cl)cc2c2cc(Cl)ccc21` (stereo not given): the ATP content came to 142%.
Consider `Cn1c(C(=O)c2cccc3ccccc23)nc2ccccc21`, for which the ATP content is 55.5%.
Under `O=C(Nc1ccc(Cl)c(Cl)c1)Nc1ccc(Cl)c(Cl)c1` stands 91.6%; under `CN(C)c1ccc(N2C(N)=NC(N)=NC2(C)C)cc1`, 114%.
In the case of `COc1cc(C(=O)ON=C(N)Cc2cccc3ccccc23)cc(OC)c1OC`, the ATP content worked out at 87.4%.
The result for `OC1=C2C(=Nc3ccccc3SC2c2ccc(Br)cc2)c2ccccc21` (stereo not given) reads 45.9%; that for `Clc1ccc2c(N3CCCC3)ccnc2c1`, 91%; that for `O=C(Cc1ccccc1)NC(c1ccc(Cl)cc1)c1c(O)ccc2ccccc12` (stereo not given), 36%.
The result for `O=C(NC1CCN(Cc2ccccc2)CC1)c1cc2nc(-c3ccc(Cl)s3)cc(C(F)(F)F)n2n1` reads 118%; that for `O=C(Nc1ccc(-c2nc3cc(NC(=O)c4ccc(Cl)cc4)ccc3[nH]2)cc1)c1ccc(Cl)cc1`, 141%; that for `Brc1ccc(Nc2nc3ccccc3nc2Nc2ccc(Br)cc2)cc1`, 18.3%.
The result for `O=C(Nc1ccccc1O)c1ccc(Oc2cccc(C(=O)Nc3ccccc3O)c2)cc1` reads 30.4%; that for `COC(=O)c1ccc(C2C3=C(O)CC(c4ccc(F)cc4)CC3=Nc3ccccc3N2C(=O)c2ccccc2)cc1` (stereo not given), 105%.
For `N#Cc1nc(Cc2cccc3ccccc23)oc1N1CCN(C(c2ccccc2)c2ccccc2)CC1`, the ATP content was found to be 132%.
In turn, `COc1ccc(C)c2sc(N(Cc3cccnc3)C(=O)c3ccc(C#N)cc3)nc12` registered an ATP content of 87.4%.
On to `CCOc1cc2c(cc1OCC)C(c1cc(Cl)c(O)c(OCC)c1)NCC2` (stereo not given), for which the ATP content amounted to 97.3%.
The result for `O=C(CCc1ccccc1)c1ccccc1OCC(O)CN1CCCCC1` (stereo not given) reads 62.3%.
`CCCCNc1nc(NC(C)(C)C)nc(NC(C)(C)C)n1` registered an ATP content of 116%.
As for `O=C(Nc1ccc(C23CC4CC(CC(c5ccccc5)(C4)C2)C3)cc1)c1cccs1`, the ATP content was 68.7%.
For `Cc1cc(N(C)C)nc(Nc2ccc(NC(=O)Nc3ccccc3)cc2)n1`, the ATP content was 85.9%.
`O=C1C2=C(Nc3ccccc3SC2c2ccccc2)c2ccccc21` (stereo not given): the ATP content was found to be 17.1%.
